High-throughput results from PubChem.
A selection: hits, their analogues and other compounds. The true share with any hit is near 18%.
TGFb SMAD3 inh = qHTS for Inhibitors of TGF-b; HepG2 CAGA-GFP TGF-b/SMAD3 reporter, GFP fluorescence, 18 h; TGF-beta stimulated, 500 pg/mL final; Potency, µM (titrated, usually from 46.1 µM), without a hit: at the top dose activity, negative = inhibition, hits mostly inhibitors; hit rate 1.2% among 410,000; also: potency is read from the fitted curve at half-maximal effect; % is scaled to controls: 0 for no effect and ±100 for the full control effect; nearly all actives have a fitted effect of over 65% in size
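Read-out: total well GFP (ex488/em500-530) summed from mean per-cell fluorescence. Cells: HEPG2 CAGA-GFP, 1% FBS DMEM, 18 h at 37 degrees C with 500 pg/mL final TGF-beta. Unstimulated wells served as the full-inhibition control; stimulated DMSO wells = 0%.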
HepG2 tox = qHTS for Inhibitors of TGF-b: Cytotox Counterscreen; HepG2 CAGA-GFP viability, ATP luminescence, 18 h; Potency, µM (top dose mostly 46.1 µM), for inactives: top-dose activity change, negative = cytotoxicity, most hits filed as cytotoxic; hit rate 0.76% among 410,000; AID 588856, 2011; also: potency is read from the fitted curve at half-maximal effect
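CellTiter-Glo luminescence gave cytotoxicity after 18 hours at 37 degrees C. The cells were HepG2 CAGA-GFP in 1% FBS DMEM, stimulated with 500 pg/mL TGF-beta after compound addition. %Activity was normalised to no-cell wells (complete cell-killing) and DMSO (no toxicity), and curves were fitted and classified.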
DT40 TDP1 CPT = qHTS for Inhibitors of human tyrosyl-DNA phosphodiesterase 1 (TDP1): qHTS in cells in presence of CPT. chicken DT40 Tdp1-/-;hTDP1 cells + 20 nM CPT, ATP luminescence, 48 h. Potency, µM (top dose mostly 46.2 µM), for the others: at the highest dose activity change, negative = growth inhibition, most hits filed as inhibitors. hit rate 12% among 420,000. AID 686979, 2013; also: potency is read from the fitted curve at half-maximal effect; % is scaled to controls: 0 for no effect and ±100 for the full control effect; nearly all actives have a fitted effect of over 55% in size
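Cell growth measured by CellTiter-Glo luminescence after a minimum 48 h, 37 C compound exposure with 20 nM CPT in Tdp1-knockout DT40 cells stably expressing hTDP1, seeded 400/well; qHTS titration format.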
TDP1 cell noCPT = qHTS for Inhibitors of human tyrosyl-DNA phosphodiesterase 1 (TDP1): qHTS in cells in absence of CPT | DT40 Tdp1-/- hTDP1 cells, no CPT, ATP luminescence, 48 h | Potency, µM (top dose mostly 46.2 µM), without a hit: at the top dose activity change, negative = growth inhibition, hits mostly inhibitors | hit rate 15% among 420,000 | AID 686978, 2013; also: potency is read from the fitted curve at half-maximal effect; % is scaled to controls: 0 for no effect and ±100 for the full control effect; nearly all actives have a fitted effect of over 55% in size
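Chicken DT40 Tdp1-/- cells stably complemented with human TDP1 were seeded at 400 cells/well with DMSO in place of 20 nM camptothecin. After compound pinning, cells grew at least 48 hr at 37 °C; viability read by CellTiter-Glo luminescence.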
TDP1 inh = qHTS Assay for Inhibitors of Tyrosyl-DNA Phosphodiesterase (TDP1); Tyrosyl-DNA phosphodiesterase 1 (Homo sapiens), Q9NUW8; recombinant TDP1, AlphaScreen DNA substrate cleavage; Potency, µM (series often up to 130 µM), for inactives: at the highest dose activity change, negative = inhibition, most hits filed as inhibitors; hit rate 0.28% among 350,000; AID 485290, 2010; also: potency is read from the fitted curve at half-maximal effect; % is scaled to controls: 0 for no effect and ±100 for the full control effect; nearly all actives have a fitted effect of over 40% in size
Target sequence (Q9NUW8 whole entry, looked up): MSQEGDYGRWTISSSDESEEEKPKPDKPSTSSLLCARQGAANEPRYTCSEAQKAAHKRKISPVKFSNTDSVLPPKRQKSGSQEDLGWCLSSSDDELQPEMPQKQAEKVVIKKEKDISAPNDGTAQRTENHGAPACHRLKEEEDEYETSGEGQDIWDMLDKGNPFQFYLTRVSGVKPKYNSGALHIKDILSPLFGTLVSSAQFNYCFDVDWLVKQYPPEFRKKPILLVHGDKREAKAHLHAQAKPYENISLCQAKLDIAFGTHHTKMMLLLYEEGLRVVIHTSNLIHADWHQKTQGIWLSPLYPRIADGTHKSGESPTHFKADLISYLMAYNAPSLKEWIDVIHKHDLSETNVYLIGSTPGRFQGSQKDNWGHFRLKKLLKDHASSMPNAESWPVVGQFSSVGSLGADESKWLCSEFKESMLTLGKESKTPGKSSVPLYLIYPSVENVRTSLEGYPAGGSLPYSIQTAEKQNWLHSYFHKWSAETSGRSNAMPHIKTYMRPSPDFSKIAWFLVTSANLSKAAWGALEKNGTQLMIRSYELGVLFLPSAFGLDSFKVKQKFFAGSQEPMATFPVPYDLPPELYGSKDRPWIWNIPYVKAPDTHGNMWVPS
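E. coli-derived human Tdp1, 1 nM final. Cpd preinc 15 min RT; substrate 15 nM final, 5 min RT; AS bead mix 10 ug/ml final, 10 min RT. Signal loss = tyrosine-FITC cleavage. No-enzyme wells = max signal.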
IL1B secr inh = qHTS for Inhibitors of Inflammasome Signaling: IL-1-beta AlphaLISA Primary Screen; THP-1 LPS/ATP IL-1B secretion, AlphaLISA, 16 h; hits give low values; activity change, % at 57.5 µM; hit rate 4.7% among 360,000; AID 743279, 2014; in the data active = activity change below about -50%; inconclusive = mostly about -30% to -49%; also: % is scaled to controls: 0 for no effect and ±100 for the full control effect
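THP-1 cells pretreated 1 hr with compounds (up to 57.5 uM final), then stimulated with LPS (250 ng/mL final) plus ATP (1.25 mM final); secreted IL-1B measured by AlphaLISA after 16 hr, decreased signal indicating inhibition.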
The depositor's hits bear a star; u = inconclusive; x = no result given; [ ] = another dose, or the depositor's remark. Unless noted, calls follow the shape of the dose curve; as a rule, active = well fitted curve in the direction sought with a large enough effect; inconclusive = small, poorly fitted or top-dose-only effect, or another doubt; inactive = no such curve, though single readings can be large; an effect the other way counts as inactive or inconclusive.

SMILES	TGFb SMAD3 inh	HepG2 tox	DT40 TDP1 CPT	TDP1 cell noCPT	TDP1 inh	IL1B secr inh
COc1ccc(OC)c(CN2CCN(C(=O)COc3cccc(C)c3)CC2)c1	-24%	0%	26µM*	u	-5%	-4
CC(C)N1CC=C(c2c[nH]c3ccccc23)CC1	u	-4%	7.3µM*	4.6µM*	-1%	4
O=c1[nH]c2ccccc2n1C1CCN(C(c2ccccc2)c2nnnn2-c2ccc3c(c2)OCCO3)CC1 (stereo unspecified)	u	10%	18µM*	18µM*	x	-1
CC(C)(C)C(O)C(Oc1ccc(-c2ccccc2)cc1)n1cncn1 (stereo unspecified)	x	x	x	x	23%	x
O=C1NCCOC(=O)[C@@H](Cc2ccc(F)cc2)CC/C=C/C[C@@H]1CC(=O)N(CCO)Cc1ccccc1	-13%	-17%	21µM*	23µM*	0%	2
CCOc1ccc(-c2cc(C(=O)N3CCN(c4cccc(C(F)(F)F)c4)CC3)c3ccccc3n2)cc1	-11%	1%	5.2µM*	4.6µM*	3%	x
CC12CCC(=O)C=C1CCC1C2CCC2(C)C(O)CCC12 (stereo unspecified)	9%	-27%	23µM*	u	0%	-16
Cc1ccc(C2=NOC(C)(c3nnc(-c4ccccc4)o3)C2)cc1 (stereo unspecified)	u	0%	-1%	-13%	x	-5
COc1ccc2c3c1O[C@H]1[C@H](O)CC[C@H]4[C@@H](C2)N(C)CC[C@@]341	x	x	10%[92.5 µM]	11%[92.5 µM]	x	x
Clc1ccc2c(c1)C(c1ccccc1Cl)=NCc1nnc(N3CCN(CCSc4ccccc4)CC3)n1-2	u	-84%	26µM*	u	2%	28
Cc1cc(C)cc(Oc2nc3ccccn3c(=O)c2/C=C(\C#N)c2nc3ccccc3s2)c1	23%	2%	u	9.2µM*	3%	x
CSc1ncc(/C=C2/C(=O)NC(=O)N(c3ccc(C)cc3)C2=O)cn1	0%	1%	21%	-24%	-1%	25
CCOc1cc2[nH]c(=O)n(CCCCC(=O)N3CCN(c4cccc(Cl)c4)CC3)c(=O)c2cc1OCC	-1%	0%	2.3µM*	5.2µM*	0%	x
COc1ccc(C(=O)Nc2ccc(-c3cc(C(F)(F)F)nn3-c3ccccc3)cc2)cc1OC	9%	-20%	18µM*	13µM*	12%	x
CC(C)CC(=O)Nc1ccc(C(=O)Cn2c(=O)oc3ccccc32)cc1	0%	-2%	-9%	-28%	-6%	6
Cc1ccc([C@H]2C[C@H](n3cc(C4CC4)nn3)[C@@H](O)CN2Cc2cccs2)cc1	-26%	-24%	-31%	u	x	11
FC(F)(F)Oc1ccc(C2NCc3ccccc3-n3cccc32)cc1 (stereo unspecified)	u	-29%	-26%	u	x	7
O=C1c2cccc3cc([N+](=O)[O-])cc(c23)C(=O)N1c1ccccc1O	-1%	-5%	21µM*	16µM*	0%	18
CC(C)c1ccc(NC(=O)c2ccc(F)c(S(=O)(=O)N3CCc4ccccc4C3)c2)cc1	-38%	-16%	4.6µM*	5.2µM*	7%	x
CC(C)[C@@]1(NC(=O)[C@H]2CC3c4cccc5[nH]cc(c45)C[C@H]3N(C)C2)O[C@@]2(O)C3CCCN3C(=O)[C@@H](Cc3ccccc3)N2C1=O (stereo partly specified)	x	x	15µM*	15µM*	15%	x
COC(=O)C1=C(N)OC(C)=C(C(C)=O)C12C(=O)N(C)c1ccccc12 (stereo unspecified)	3%	6%	u	21µM*	3%	2
CN1CCCCC1Cc1ccccc1 (stereo unspecified)	u	-1%	1%	-20%	x	3
COC(=O)c1c(NC(=O)C2CC=CCC2C(=O)O)sc2c1CCCCC2 (stereo unspecified)	15%	-6%	-23%	u	x	-1
Cc1cccc(Oc2nc3c(C)cccn3c(=O)c2/C=C(\C#N)c2nc3ccccc3s2)c1	-5%	3%	u	18µM*	-11%	x
COCC(C)N(C(=O)CCl)c1c(C)csc1C (stereo unspecified)	x	x	10%	-17%	10%	x
SMILES	TGFb SMAD3 inh	HepG2 tox	DT40 TDP1 CPT	TDP1 cell noCPT	TDP1 inh	IL1B secr inh
Cc1cc(C)c(N)cc1C	0%	-54%	-12%	u	2%	4
O=C(COc1ccc2ccccc2c1)N1CCN(C2CCN(Cc3ccccc3)CC2)CC1	0%	-29%	16µM*	u	-1%	-19
Nc1ccc(CCN2CCN(c3cccc(C(F)(F)F)c3)CC2)cc1	-20%	-41%	u	23µM*	9%[56.1 µM]	-10
COC(=O)C1=CO[C@@H](C)[C@@H]2CN3CC[C@]4(C(=O)Nc5c4ccc(OC)c5OC)[C@H]3C[C@H]12	x	x	8%[9.04 µM]	-7%[9.04 µM]	8%	x
O=[N+]([O-])c1ccc(N2CCCC2)cc1N/N=C1\CN2CCC1CC2	10%	-12%	u	21µM*	5%	-16
CCOC(=O)c1ccc(NC(=O)C2C3C=CC(O3)C2C(=O)O)cc1 (stereo unspecified)	x	x	x	x	-1%	x
Cn1c2c(c3ccccc31)CCNCC2	x	x	x	x	15%	x
C[C@H]1O[C@@H](O[C@H]2[C@@H](O)C[C@H](O[C@H]3[C@@H](O)C[C@H](O[C@H]4CC[C@@]5(C)[C@H](CC[C@@H]6[C@@H]5CC[C@]5(C)[C@@H](C7=CC(=O)OC7)CC[C@]65O)C4)O[C@@H]3C)O[C@@H]2C)C[C@H](O)[C@@H]1O	1.3µM*	-47%	0.3µM*	0.3µM*	5%	-76*
CN(C)c1ccc(C=C2C=CC=C2)cc1	13%	-5%	u	u	x	-27
CC(C)c1ccc(NC(=O)Cn2c(=O)oc3cccnc32)cc1	4%	-20%	7%	-11%	-6%	-5
c1ccc2c(CNC3CCCCCC3)c[nH]c2c1	u	-113%	3.3µM*	7.3µM*	7%	-70*
CCN(C[C@H]1N[C@@](C)(C(=O)OC)[C@H]2C(=O)N(Cc3ccccc3)C(=O)[C@@H]12)C(=O)Nc1ccc(C)cc1	-1%	-4%	-3%	u	1%	6
COc1ccc(-c2noc(=O)n2Cc2cc(C)ccc2C)cc1	-5%	-50%	u	23µM*	3%	30
C[N+]1([O-])[C@H]2CC[C@H]1CC(OC(=O)[C@@H](CO)c1ccccc1)C2 (stereo partly specified)	x	x	x	x	2%	x
COc1cc2c(c(OC)c1OC)-c1ccc(O)c(=O)cc1[C@@H](NC(C)=O)CC2	u	-13%	5.2µM*	6.5µM*	2%	99
